ChEMBL document CHEMBL1201862, “PubChem BioAssay data set” (2004)
Several values for one entry are separate records, joined by “and”; a condition that tells them apart may be missing. Equal entries are not always repeated. The whole screen tested about 75,000 compounds, of which about 5,700 (7.6%) were called active. Roughly 7% stayed inconclusive and do not appear here. No cut-off for these calls is given here. The full list was thinned out, with actives kept by preference.

target: T1, 3-hydroxyacyl-CoA dehydrogenase type-2 (Homo sapiens) (UniProt Q99714); test: qHTS Assay for Inhibitors of HSD17B4, hydroxysteroid (17-beta) dehydrogenase 4.; format: functional
T1 sequence (whole entry): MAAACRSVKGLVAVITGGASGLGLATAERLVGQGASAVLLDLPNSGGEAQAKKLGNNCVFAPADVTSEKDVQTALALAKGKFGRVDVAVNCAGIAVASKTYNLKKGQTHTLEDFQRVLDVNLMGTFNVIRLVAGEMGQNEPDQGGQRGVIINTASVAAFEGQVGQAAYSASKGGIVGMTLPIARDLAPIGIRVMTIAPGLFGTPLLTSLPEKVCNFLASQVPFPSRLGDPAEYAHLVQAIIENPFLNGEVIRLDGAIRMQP

SMILES | Potency
Cc1c(OCC(=O)OC(C)C)ccc2c3c(c(=O)oc12)CCC3 | inactive
O=C(O)c1cc(-c2ccc(F)cc2F)ccc1O | 31.6 µM (active) and 12.6 µM (active)
